# From ChEMBL document CHEMBL3988442, “University of Dundee, Small-Polar-MMV Screening Library” (2021)
# About 13,000 (27%) of roughly 48,000 compounds showed an effect of 50% or more. Some of the results follow.
# Test system: Wolbachia pipientis
# Assay: Anti-Wolbachia Cell-Based Screen
# Assay type: functional
# Set-up: scale not given: in the data most compounds retested in dose-response had high values
# Conditions: 5 µM
row,Compound,Percent Effect
1,CC[C@H](C)[C@@H](CO)NC(C)Cc1ccc(F)cc1 (stereo partly specified),95.88%
2,O=C(Cc1ccccn1)N1C[C@H]2CN(Cc3ccccn3)C[C@H]2C1,97.89%
3,CCCN(CCN(C)C)C(=O)Cc1cn2ccsc2n1,-3.087%
4,Cc1cc(CN2C[C@@H]3COC[C@]3(CNC(=O)N3CCCC3)C2)no1.O=C(O)C(F)(F)F,-10.59%
5,CCNC(=O)NC[C@H]1C[C@@H]2CCN1C[C@@H]2c1cc(-c2cccs2)nn1C,-4.515%
6,COc1cc(N2C[C@H]3CCN(CCN4CCCC4)C[C@H]3C2)ncn1.O=C(O)C(F)(F)F.O=C(O)C(F)(F)F,-9.875%
7,COCC(=O)NC[C@H]1C[C@@H]2CCN1C[C@@H]2CN1CCc2ccccc2C1,-3.386%
8,O=C1[C@H]2CN(C3CCOCC3)C[C@H]2CN1Cc1cccnc1,-4.896%
9,CN1CCC2(CCN(C(=O)c3cccnc3)C2)C1 (stereo unspecified),103.3%
10,CCCn1nc(C)c(-c2cncn2CC2(N(C)C)CCC(C)CC2)c1C (stereo unspecified),117%
11,CC(C)c1cc(N2CCCC3(CCN(C)C3)C2)ncn1 (stereo unspecified),23.89%
12,CC[C@H]1CN2CC[C@H]1C[C@@H]2CNC(=O)Nc1cc(OC)cc(OC)c1,-7.573%
13,O=S(=O)(c1ccccc1)N1C[C@@H]2CCN[C@@H]2C1,-39.01%
14,COCCNC(=O)[C@@]12CCO[C@@H]1CCN(Cc1c(C)noc1C)C2.O=C(O)C(F)(F)F,-6.3%
15,CCN1CCOCC2(CCCN(C(=O)c3ccncc3F)C2)C1.O=C(O)C(F)(F)F (stereo unspecified),92.47%
16,O=C(CCc1cscn1)N1CCC(C(=O)O)(c2ccccc2)CC1,-1.592%
17,COCCN1CCO[C@H]2[C@H](OCc3cccc(C)n3)CC[C@@H]21,8.918%
18,CC(C)N(C)Cc1cncc2c1CCN(CC1CC1)C2.Cl.Cl.Cl,102.9%
19,COc1ccc(F)cc1C(=O)C1CCCN(Cc2cnc(C)s2)C1 (stereo unspecified),-11.09%
20,Cc1ncc2c(n1)CCCC2NC(=O)c1cnn(Cc2ccccc2)c1 (stereo unspecified),108%
21,CC(Cc1cccc(Cl)c1)NC(=O)NCc1ncnn1C (stereo unspecified),-5.872%
22,Cc1cccc(CN2C[C@@H]3COC[C@H](NS(C)(=O)=O)[C@@H]3C2)n1.O=C(O)C(F)(F)F.O=C(O)C(F)(F)F,86.62%
23,O=C(C1CC1)N1CCN2C[C@H](c3ccccc3)[C@@H](CO)[C@H]2C1,105.4%

row,Compound,Percent Effect
1,O=C(NC[C@H]1C[C@@H]2CCN1C[C@@H]2CN1CCCC1)c1ccco1,7.038%
2,Cc1ccsc1CN1C[C@@H]2CN(Cc3cccnc3)CCO[C@@H]2C1.O=C(O)C(F)(F)F.O=C(O)C(F)(F)F.O=C(O)C(F)(F)F,13.17%
3,O=C(N1CCCO1)[C@@]12CCO[C@@H]1CCN(Cc1ccccn1)C2.O=C(O)C(F)(F)F.O=C(O)C(F)(F)F,114.4%
4,CCOC(=O)N1CCC2(CCNC2)C1.Cl (stereo unspecified),-20.05%
5,O=C(C1CC1)N1CCc2c(ncnc2N2CCN3CCCC3C2)C1 (stereo unspecified),16.5%
6,CCN1CCC2(CCC1=O)CN(c1nccc(N)n1)CCN2C (stereo unspecified),-7.397%
7,O=C(NC[C@]12COC[C@H]1CN(Cc1ccncc1)C2)c1ccno1.O=C(O)C(F)(F)F.O=C(O)C(F)(F)F,-6.901%
8,O=C(NCCc1ccncc1)[C@H]1CC[C@@H]2[C@@H](CCN2C2CCC2)O1,-5.975%
9,Clc1cc(CN2CCCN3CCCC3C2)c2ncccc2c1 (stereo unspecified),-2.153%
10,O=C1CO[C@@H]2CNC[C@H]2N1CC1CC1,-15.76%
11,CCCn1ncc(CN2CCCC(C(=O)c3ccc(Cl)cc3C)C2)c1C (stereo unspecified),-13.45%
12,Cc1nocc1C(=O)N1CCOC2(COCCN(CC3CC3)C2)C1 (stereo unspecified),116%
13,CNC(=O)CN1CC[C@H]2CN(C(=O)c3ccc(C)nc3)C[C@H]2C1.O=C(O)C(F)(F)F,-24.07%
14,Cc1noc(C)c1CN1C[C@@H]2CCCO[C@@H]2[C@H](NS(C)(=O)=O)C1.O=C(O)C(F)(F)F,-5.766%
15,CNS(=O)(=O)CC(=O)NC(C)Cc1cccc(Cl)c1 (stereo unspecified),-8.41%
16,CC1(C)C(C(=O)NCCC2CN(Cc3c[nH]cn3)CCO2)C1(C)C (stereo unspecified),-1.625%
17,C/C(=C\c1ccco1)CN(C)C(C)Cc1cc(C)ccn1 (stereo unspecified),32.02%
18,CN(CCc1ccccc1)Cc1nc2c(cnn2C)c(=O)[nH]1,101%
19,CCC(CC)NCC(C)Oc1cccnc1 (stereo unspecified),18.13%
20,Cc1cccc(CN2CC[C@@H]3[C@@H]2CCN3C(=O)Cc2ccsc2)n1.O=C(O)C(F)(F)F.O=C(O)C(F)(F)F,119.7%
21,CCc1ccccc1OCCNCCc1c[nH]cn1,-3.829%
22,Cc1ccc2nc(C)cc(C(=O)N[C@H]3COC[C@@H]3N3CCOCC3)c2c1,-2.538%
23,Cn1cc(CN2CC[C@H]3CO[C@H](CNc4ncccn4)[C@H]3C2)cn1.O=C(O)C(F)(F)F.O=C(O)C(F)(F)F,-23.96%
